TIM10 inh – TIM10 yeast growth inhibition. S. cerevisiae TIM10 strain growth, BacTiter-Glo luminescence, 24 h. inhibition, % at 10 µM. AID 463195. 330,000 tested, 1.4% active;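 active = inhibition of 40% or more at the single tested concentration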;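 note: wild-type TIM10 isogenic control strain grown at permissive 25 °C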
NLRP3 yeast inh – inhibitors of NALP3 inflammasome in yeast; AID 2825; inhibition, % at 10 µM; Yeast reconstituted NLRP3/ASC/caspase-1, beta-gal luminescence, 24 h; 330,000 tested, 0.39% active;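 active = inhibition of 50% or more; inactive = inhibition below 50%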
tim10-1 inh – inhibits growth of tim10-1 mutant yeast. S. cerevisiae tim10-1 ts strain growth, BacTiter-Glo, 24 h. inhibition, % at 20 µM. 330,000 tested, 2.2% active. AID 463190;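 active = inhibition of at least 40%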;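 note: mutant grown at 25 °C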
SKKanGAS inh – inhibitors of SKKanGAS S. pyogenes growth in kanamycin (SK-promoter or general growth effect) | AID 1662 | 300,000 tested, 1.3% active | inhibition, % at 7.5 µM | BacTiter-Glo, 6 h;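 active = mean replicate score, as percent of positive control median, at least 50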;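 note: strain carries kanamycin resistance gene driven by streptokinase promoter and grows in 40 µg/ml kanamycin; loss of luminescence reflects streptokinase promoter inhibition or plain growth inhibition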
tim23-1 inh – inhibits growth of tim23-1 mutant yeast; AID 463212; 330,000 tested, 1.3% active; inhibition, % at 20 µM; S. cerevisiae tim23-1 growth, BacTiter-Glo luminescence, 24 h;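 active = growth inhibition of the mutant yeast at or above 50%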;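 note: temperature-sensitive mutant grown at 25 °C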
tim10-1 conf – tim10-1 yeast growth inhibition, confirmed | shares compounds with tim10-1 inh | S. cerevisiae tim10-1 ts strain growth, BacTiter-Glo, 24 h | inhibition, % at 20 µM | 7,400 tested, 56% active | AID 463213;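 active = inhibition of yeast growth at or above a set limit in either of two repeat tests at 20 µM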;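 note: tim10-1 mutant grown at permissive 25 °C to find synthetic lethal compounds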
TIM10 conf – TIM10 yeast growth inhibition, confirmed; shares compounds with TIM10 inh; S. cerevisiae tim10 strain growth, BacTiter-Glo luminescence, 24 h; inhibition, % at 10 µM; 4,600 tested, 63% active; AID 463215;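 active = inhibition of yeast growth at or above a set limit in either of two replicates at 10 µM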; note: this counterscreen used the strain with wild-type TIM10
A number is an active result; 0 = inactive; - = no result shown. The list is not random: actives were taken first. Their share in the collection is about 4.6%.

SMILES	TIM10 inh	NLRP3 yeast inh	tim10-1 inh	SKKanGAS inh	tim23-1 inh	tim10-1 conf	TIM10 conf
C[C@H]1COC(=O)[C@@H](Cc2ccc(F)cc2)C/C=C\C[C@@H](CC(=O)N[C@@H](CO)Cc2ccccc2)C(=O)N1	0	0	0	-	0	-	-
COC(=O)N1C(=O)[C@](c2ccccc2)(C2CCCCC2)N1C(=O)OC	43	0	49	0	0	32	39
N=C1SCC(=O)N1c1ncc(Cc2ccccc2Cl)s1	-	-	-	0	-	-	-
CCn1c(SC(C)C(=O)Nc2ccc3c(c2)OCCO3)nnc1C1CC1 (configuration not stated)	0	0	0	-	0	-	-
c1ccc(CNc2nc(CN3CCOCC3)nc3scc(-c4ccccc4)c23)cc1	0	0	0	0	0	-	-
COc1ccc(C)cc1NC(=O)COC(=O)c1ccc([N+](=O)[O-])o1	88	0	78	0	0	74	0
CCOC(=O)C(C(=O)OCC)C(Nc1cccc(Br)c1)c1ccccc1 (configuration not stated)	52.9	0	55.1	0	0	37.0	42.9
CN(C)c1cccc(C(=O)Nc2cc(C(F)(F)F)ccc2-n2cnc3ccccc32)c1	0	0	0	0	0	-	-
Clc1ccc(CNc2nc(CN3CCOCC3)nc3scc(-c4ccccc4)c23)cc1	51.1	0	47.5	0	0	46.0	0
COc1ccc(CN(C2CC2)S(=O)(=O)c2ccccc2Br)cc1	0	-	0	-	0	-	-
C[C@H]1CCC[C@]2(C)C[C@H]3OC(=O)C(CN4CCCCCC4)[C@H]3C=C12 (some centres not stated)	42	0	44	0	0	41	49
O=C(C[n+]1ccc(-c2ccccc2)cc1)Nc1ccc([N+](=O)[O-])cc1	0	0	0	0	0	-	-
C=CCc1ccccc1OCC(O)CN1CCN(c2ccc(C)cc2)CC1 (configuration not stated)	0	0	0	0	0	-	-
CCOc1ccc(NC(=O)C2CC(=O)N(c3ccc4c(c3)OCCO4)C2)cc1OCC (configuration not stated)	0	0	0	0	0	-	-
CSCc1c(C(=O)NC2CCCc3ccccc32)oc2ccccc12 (configuration not stated)	41	0	50	0	0	33	0
CC(C)COC(=O)c1ccc2c(c1O)C(=O)c1ccccc1C2=O	47	0	58	90	0	42	40
COc1cccc(Nc2nc(-c3cccs3)nc3ccccc23)c1	48	0	53	0	0	36	45
C=CCn1c(=O)c2ccccc2n2c(SCc3c(C(=O)OCC)oc4ccccc34)nnc12	41.9	0	40.8	0	0	38.2	0
CNC(=O)COc1coc(CN2CCN(c3ccc(F)cc3)CC2)cc1=O	0	0	0	0	0	-	-
COc1ccc(NS(=O)(=O)c2ccc(N3C(=O)CCC3=O)cc2)cc1	0	0	0	0	0	-	-
Cc1ccc(-c2nc3c(=O)n(C)c4ccccc4c3o2)cc1	58	0	52	0	0	31	64
CC1CCCCN1C(=O)COC(=O)c1cccc(NS(=O)(=O)c2ccccc2)c1 (configuration not stated)	0	0	0	0	0	-	-
COc1cccc(-c2cc(C(=O)N3CCN(Cc4ccccc4)CC3)no2)c1	42.4	0	43.6	0	0	30.4	45.7
c1ccc(C2Nc3ccccc3-c3nc4ccccc4n32)cc1 (configuration not stated)	47	0	41	0	0	0	35
CC1CCCCN1S(=O)(=O)c1ccc2c(c1)CCN2C(=O)C1CCC1 (configuration not stated)	44.1	0	41.8	0	0	40.2	0
SMILES	TIM10 inh	NLRP3 yeast inh	tim10-1 inh	SKKanGAS inh	tim23-1 inh	tim10-1 conf	TIM10 conf
Cc1ccc(OCC(=O)O/N=C(\N)Cc2ccc(Cl)cc2)cc1	78	0	59	0	0	44	0
COc1ccc(NS(=O)(=O)c2cc(C(=O)NNC(=O)c3ccncc3)ccc2OC)c(OC)c1	0	0	0	-	0	-	-
COc1ccc(OCC(=O)O/N=C(\N)Cc2ccc(Cl)cc2)cc1	54	0	62	0	0	58	0
CCc1ccc2c(c1)C1(NN=C(c3cccc4ccccc34)S1)C(=O)N2 (configuration not stated)	55	0	54	79	0	47	59
Cc1nc2ccc(C(=O)N/N=C/c3cc([N+](=O)[O-])ccc3O)cc2[nH]1	0	0	0	0	0	-	-
NNc1nc2c(Cl)ccc(Cl)c2s1	53	0	58	0	0	58	0
Cc1c(/C=N/NC(=O)c2sc3ccccc3c2Cl)cnn1C	43	0	53	0	0	34	50
C=CCSc1nc2ccccc2n1C(=O)/C=C/c1cc(OC)c(OC)c(OC)c1	43	0	45	0	0	49	41
Nc1ccc(-c2cc3ccccc3oc2=O)cc1	0	0	0	0	0	-	-
CCOc1cc(/C=C/C(=O)c2ccc(C)cc2)ccc1OCC(=O)N(C)C	45	0	50	0	0	35	0
Cc1nc(Nc2ccc(Cl)c(Cl)c2)sc1C(=O)Nc1ccccc1	52.6	0	59.5	91.0	0	32.4	68.6
C=CCC[C@@H](Cc1ccc(F)cc1)C(=O)OC[C@@H](NC(=O)[C@@H](CC=C)CC(=O)N[C@H](CO)Cc1ccccc1)C(C)(C)C	0	0	0	-	0	-	-
O=C(Nc1ccc2c(c1)CN(Cc1ccccc1O)CC2)C1CCCO1 (configuration not stated)	0	0	0	0	0	-	-
Cc1cc(C)n(-c2cc(C(C)(C)C)nc3c(-c4ccc(Cl)cc4)cnn23)n1	0	0	0	0	0	0	-
CC(=O)Nc1ccc(Nc2nc(C)c([N+](=O)[O-])c(Nc3ccccc3)n2)cc1	0	0	0	0	0	-	-
CCCCNC(=S)Nc1ccc(SC(F)F)cc1	41	0	53	0	0	36	30
COc1ccc(C(=O)NC(=S)NNC(=O)c2ccncc2)cc1Br	0	0	0	-	0	-	-
Cc1ccc(C)c2[nH]c(=O)c(CN(Cc3ccco3)C(=S)NCC3CCCO3)cc12 (configuration not stated)	0	0	0	0	0	-	-
Cc1ccccc1-c1cc(-c2ccccc2O)n[nH]1	65	0	45	55	0	0	0
CCc1ccc(C(=O)CCC(=O)Nc2ccc(OC)c(S(=O)(=O)N3CCCCC3)c2)cc1	0	0	0	-	0	-	-
COc1ccccc1NC(=O)CCCC(=O)OCC(=O)c1ccc(F)cc1	0	0	0	0	0	-	-
CCOC(=O)C1=CN(Cc2cccc(F)c2)S(=O)(=O)N(C)C1c1ccccc1 (configuration not stated)	0	-	0	-	0	-	-
S=C(NCCc1ccc(Cl)cc1)NCc1ccco1	0	0	0	0	0	-	-
